# Source: PubChem BioAssay AID1861 (The Scripps Research Institute Molecular Screening Center, 2009)
# Screen size: about 290,000 compounds; about 3,100 (1.1%) were called active. The sample holds actives, similar compounds and a random draw of the others, so the mix is not that of the screen. Cut-off read from the data, not from the text of the source: active = inhibition above about 16% (passing the limit was not always enough); inactive = the rest.
# Target: Neuropeptides B/W receptor type 1 (Homo sapiens) (UniProt P48145)
# Sequence (P48145 whole entry, looked up): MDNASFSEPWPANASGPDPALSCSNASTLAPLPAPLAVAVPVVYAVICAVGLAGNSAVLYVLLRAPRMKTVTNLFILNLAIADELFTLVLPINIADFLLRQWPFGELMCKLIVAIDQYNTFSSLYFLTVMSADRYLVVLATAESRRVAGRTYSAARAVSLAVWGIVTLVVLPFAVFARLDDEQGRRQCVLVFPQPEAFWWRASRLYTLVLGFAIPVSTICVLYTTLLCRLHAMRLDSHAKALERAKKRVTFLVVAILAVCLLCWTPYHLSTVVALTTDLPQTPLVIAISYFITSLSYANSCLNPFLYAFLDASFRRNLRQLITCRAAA
# Test: GPR7 receptor antagonists, primary screen, cell-based, fluorescence, single concentration (AID 1861);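 note: cells stimulated with the agonist NPW; 0% = agonist with vehicle and 100% = vehicle without agonist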
# Conditions: GPR7-expressing cells, fluorescence antagonist assay; at 4.4 µM; hits give high values
row,Structure (SMILES),inhibition
1,COc1ccc(NC(=S)N2CCc3cc(OC)c(OC)cc3C2)cc1,2.63% (inactive)
2,CCOCCCNC(=O)C(NC(=O)CNC(=O)c1ccccc1)c1ccc(OC)cc1 (stereo unspecified),-6.22% (inactive)
3,CN(C)CCNC(CC(=O)Nc1ccc(Cl)c(Cl)c1)C(=O)O (stereo unspecified),-6.94% (inactive)
4,CCCCN(CCCC)CC(O)Cn1c2ccccc2c(=O)c2ccccc21 (stereo unspecified),4.5% (inactive)
5,O=C(NCCN1CCOCC1)c1ccc(/C=C2\Sc3ccccc3N(Cc3ccc(F)cc3)C2=O)cc1,4.73% (inactive)
6,O=C(c1ccc(S(=O)(=O)N2CCCC2)cc1)N1CCN(c2ccccc2F)CC1,-4.62% (inactive)
7,O=C(NCc1ccco1)c1nc(-c2ccccc2)n(-c2ccccc2)n1,20.5% (active)
8,Cn1c(=O)[nH]c(=O)c2c1nc(N(CCO)Cc1ccccc1)n2Cc1ccccc1Cl,27.1% (active)
9,CCc1ccc(N2CC(C(=O)N3CCCCCC3)CC2=O)cc1 (stereo unspecified),-4.17% (inactive)
10,O=C(c1ccccc1)N1CCC(CC2CC(c3ccc(Cl)cc3)=NO2)(C(=O)NCC2CCCCC2)CC1 (stereo unspecified),-2.72% (inactive)
11,Cc1cc2nc(SCCN3CCOCC3)[nH]c2cc1C,3.59% (inactive)
12,COc1ccc(-c2cn(-c3ccc(OC)cc3)c(=S)[nH]2)cc1,10.2% (inactive)
13,CC1CCN(S(=O)(=O)c2ccc(S(=O)(=O)NCc3ccco3)cc2)CC1,19.6% (active)
14,COc1cc(OC)c(NC(=O)C2CCCN2C(=O)OCc2ccccc2)cc1Cl (stereo unspecified),3.66% (inactive)
15,O=C(COc1ccc(Cl)cc1Cl)NCCCNC(=O)c1cnccn1,-1.6% (inactive)
16,CCC1C(=O)NCCN1C(=O)c1ccc2nc(Cc3ccc(OC)cc3)oc2c1 (stereo unspecified),10.3% (inactive)
17,CCOC(=O)N1CCN(S(=O)(=O)c2ccc(OC)cc2)CC1,-0.89% (inactive)
18,O=[N+]([O-])c1ccc(N(CCO)Cc2ccccc2)c([N+](=O)[O-])c1,23.9% (active)
19,COc1ccc(C(=O)CCC(=O)Nc2cccnc2)c(OC)c1,2.52% (inactive)
20,CC(CCc1ccccc1)NC(=O)COC(=O)c1ccc(F)cc1 (stereo unspecified),-18.2% (inactive)
21,CS(=O)(=O)N(Cc1nc2sc3c(c2c(=O)[nH]1)CCCC3)C1CCCCC1,1.34% (inactive)

row,Structure (SMILES),inhibition
1,COc1ccc2c(c1)c(C(=O)N/N=C/c1cccs1)c(C)n2C,-1.8% (inactive)
2,S=C(NCCC1=CCCCC1)Nc1ccccc1,8.55% (inactive)
3,O=C(CSc1nnnn1-c1ccccc1)NCc1ccco1,-5.34% (inactive)
4,COc1ccccc1-n1c(SCC(=O)Nc2cccc(C(=O)O)c2)nnc1-c1ccccc1O,-17.1% (inactive)
5,O=C(/C=C/c1cccc([N+](=O)[O-])c1)N1CCN(Cc2ccccc2)CC1,33.7% (inactive)
6,O=C(Cn1nc(CNc2ccc(Cl)cc2)[n+]2c1CCCCC2)c1ccc(Cl)cc1,-3.46% (inactive)
7,COc1ccc(C)cc1NC(=O)Nc1ccccc1SC,-7.07% (inactive)
8,Cc1ccc(F)cc1NC(=O)c1ccc2c(c1)OCO2,-15.9% (inactive)
9,COc1ccc(N(CC(=O)NCCSCc2cccc(Cl)c2)S(C)(=O)=O)cc1,-4.13% (inactive)
10,COc1cccc(CNC(=O)COc2cc(O)c3c(c2)OC(C)(C)CC3=O)c1,1.6% (inactive)
11,Cc1ccc2[nH]c3c(c2c1)CN(C(=O)CN1CCN(c2ccccc2)CC1)CC3,3.49% (inactive)
12,COc1ccc(OCC(O)CNCCNc2nccc(C(F)(F)F)n2)cc1 (stereo unspecified),-3.59% (inactive)
13,Cc1ccccc1C(=O)OC1OC(=O)C(Cl)=C1Nc1ccccc1 (stereo unspecified),0.02% (inactive)
14,Cc1cc(NC(=O)Nc2c[nH]c(=O)[nH]c2=O)ccc1Br,-12.8% (inactive)
15,COc1ccc(NC(=O)/C(Cl)=C(/Cl)S(=O)Cc2ccc(C)cc2)cn1 (stereo unspecified),57.6% (active)
16,Cc1cccc(C(=O)NCCCN(C)CCCNC(=O)c2cccc(C)c2)c1,-10.2% (inactive)
17,COc1cccc2cc(C(N)=O)/c(=N\NC(=O)c3ccccc3)oc12,20.9% (inactive)
18,COc1ccc(CC(NC(C)=O)C(=O)NC2CCN(C(=O)c3ccc(OC)c(OC)c3)CC2)cc1OC (stereo unspecified),1.05% (inactive)
19,Cc1cc(C)cc(N(CC(=O)NC2CCCC2)C(=O)CCC(=O)Nc2nccs2)c1,4.8% (inactive)
20,O=C(COc1ccc([N+](=O)[O-])cc1)Nc1ccc(N2CCCC2)cc1,-6.84% (inactive)
21,COc1ccc2c(CC(=O)N3CCc4cc(OC)c(OC)cc4C3)coc2c1,20.9% (active)

row,Structure (SMILES),inhibition
1,O=C(Nc1ccccc1Cl)/C(Cl)=C(\Cl)S(=O)c1ccccc1 (stereo unspecified),23.4% (active)
2,c1ccc(-c2cc(-c3nnc4sc(-c5ccccn5)nn34)[nH]n2)cc1,-17.3% (inactive)
3,CC(C)N1CCC(NC(=O)Nc2ccccc2)CC1,-11.8% (inactive)
4,CN(c1ccccc1)S(=O)(=O)c1ccc(C(=O)NCCc2ccccc2)cc1,23.9% (active)
5,CC1CN(C(=O)c2cc(COc3c(F)cccc3F)on2)CCN1C (stereo unspecified),5.39% (inactive)
6,Cc1ccc2[nH]cc(CCNC(=O)C3CCCCC3)c2c1,-3.83% (inactive)
7,N=C1C(c2nc3ccccc3s2)=C(O)CN1NC(=O)c1ccc([N+](=O)[O-])cc1,2.09% (inactive)
8,CCOc1ccc(C(=O)NC(=S)Nc2ccc(NC(=O)C(C)C)cc2)cc1[N+](=O)[O-],-1.37% (inactive)
9,CC(C)(C)CC(C)(C)NCC(O)COCCOc1ccc(Br)cc1 (stereo unspecified),36.9% (active)
10,O=S(=O)(c1ccc(OCC(O)CN2CCN(c3ccccc3Cl)CC2)cc1)N1CCOCC1 (stereo unspecified),26% (active)
11,O=C(c1ccc(Cl)cc1)c1cnc(Nc2ccccc2)s1,7.11% (inactive)
12,N=c1c2c(-c3ccccc3)c(-c3ccccc3)n(Cc3ccccc3)c2ncn1CCCO,27.3% (active)
13,CCNC(=S)N(CCN(CC)CC)Cc1cc2cc3c(cc2[nH]c1=O)OCCO3,-10.2% (inactive)
14,Clc1ccc(-c2cc(C3CCNCC3)[nH]n2)c(Cl)c1,28.3% (active)
15,O=C(COc1ccc(Cl)cc1)NC(=S)Nc1ccccc1N1CCOCC1,-6.56% (inactive)
16,Cc1cc2c(cc1C)N(Cc1ccccc1)C1=NCCCN12,23.7% (active)
17,COc1cc(OC)c(OC)cc1/C=N/Nc1ncnc2c1[nH]c1ccc(C)cc12,-19.8% (inactive)
18,O=C(Nc1nc(-c2ccc3c(c2)OCO3)cs1)c1ccncc1,31.8% (active)
19,CCn1c(C)cc(=O)cc1-c1ccc(Cl)cc1,12.6% (inactive)
